In the supplement of paper PMC10127200:
Structures can show the parent of a compound that is named as a salt.

Assays:
Assay in all cases: Euclidean distance of Cell Painting phenotypic profile (signed KS, 77 features) to DMSO centroid (dimensionless distance); higher = stronger phenotypic change vs DMSO (phenoactivity)
Conditions in all cases: 48 h; 5 or 10 uM (library dependent)
786-O = test system: 786-O
How it was run: (§1)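 Library compounds were applied at 10 or 5 uM, depending on the library, with 0.1% DMSO final, for 48 h to five cancer lines and a healthy fibroblast line. After staining, cells were imaged confocally at 20X across 9 fields per well, and Harmony extracted 77 features, each scored as a signed Kolmogorov-Smirnov statistic against vehicle wells on the same plate. Phenoactivity is the Euclidean distance between each profile and the median vehicle profile, with profiles first plate-position corrected, correlation-weighted and averaged over replicates at the top dose.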

A549 = test system: A549
How it was run: as §1

DU145 = test system: DU145
How it was run: as §1

FB = test system: FB
How it was run: as §1

HEPG2 = test system: HEPG2
How it was run: as §1

OVCAR4 = test system: OVCAR4
How it was run: as §1

Row | SMILES | Euclidean distance (786-O) | Euclidean distance (A549) | Euclidean distance (DU145) | Euclidean distance (FB) | Euclidean distance (HEPG2) | Euclidean distance (OVCAR4)
1 | O=c1ccc2ccc3occc3c2o1 [Isopsoralen] | 1.25 | 0.993 | 0.786 | 1.02 | 0.495 | 1.1
2 | O=C(O)CCCc1ccc(N(CCCl)CCCl)cc1 [Chloroambucil] | 2.21 | 1.7 | 0.964 | 1.7 | 0.893 | 1.49
3 | CCCCCCC(=O)O[C@H]1CC[C@H]2[C@@H]3CCC4=CC(=O)CC[C@]4(C)[C@H]3CC[C@]12C [Testosterone Enanthate] | 0.918 | 0.756 | 0.828 | 0.666 | 0.553 | 1.49
4 | CC(C)(C)[C@]1(O)CC2OC(=O)CC23C(=O)OC2OC(=O)[C@H](O)C231 (stereo partly specified) [Bilobalide] | 1 | 1.09 | 0.515 | 0.78 | 0.996 | 1.47
5 | Cc1cc(O)ccc1Cl [Chlorocresol] | 0.894 | 0.612 | 0.527 | 0.762 | 0.668 | 1.1
6 | N[C@@H](Cc1ccc(N(CCCl)CCCl)cc1)C(=O)O [Melphalan] | 2.91 | 2.76 | 1.19 | 2.75 | 2.72 | 2.13
7 | COc1ccc2c3c([nH]c2c1)C(C)=NCC3 [Harmaline] | 1.25 | 0.845 | 1.34 | 1.09 | 0.398 | 1.37
8 | CC(C)NCC(O)c1ccccc1Cl (stereo unspecified) [Clorprenaline HCl] | 1.06 | 1.11 | 0.599 | 1.22 | 0.405 | 1.29
9 | CC[C@H]1CN2CC[C@H]1C[C@@H]2[C@@H](O)c1ccnc2ccc(OC)cc12 [Hydroquinidine] | 0.75 | 0.791 | 0.64 | 1.18 | 0.881 | 1.23
10 | CCC12C=CCN3CC[C@@]4(c5ccc(OC)cc5N(C)[C@H]4[C@@](O)(C(=O)OC)[C@@H]1OC(C)=O)[C@@H]32 (stereo partly specified) [Vindoline] | 1.01 | 0.491 | 0.771 | 0.943 | 0.607 | 0.946
11 | CCC1(C)CC(=O)NC(=O)C1 [Bemegride] | 0.845 | 0.616 | 0.948 | 0.603 | 0.381 | 0.793
12 | CC(C)(O)C(Cl)(Cl)Cl [Chlorobutanol] | 1.34 | 1.04 | 1.02 | 0.61 | 0.725 | 2
13 | CC(C)[C@]12O[C@H]1[C@@H]1O[C@]13[C@]1(O[C@H]1C[C@H]1C4=C(CC[C@@]13C)C(=O)OC4)[C@@H]2O [Triptolide (PG490)] | 3.96 | 3.27 | 3.16 | 4.12 | 2.73 | 3.81
14 | c1ccc2c(c1)Sc1ccccc1N2CC1CN2CCC1CC2 (stereo unspecified) [Mequitazine] | 2.14 | 1.44 | 1.35 | 2.64 | 2.43 | 1.19
15 | C[C@]12CC[C@@H](O)C[C@@H]1CC[C@@H]1[C@@H]2CC[C@]2(C)C(=O)CC[C@@H]12 [Androsterone] | 1.51 | 0.773 | 1.2 | 1.28 | 0.665 | 1.07
16 | COc1ccc2c(c1)[nH]c1c(C)nccc12 [Harmine hydrochloride] | 1.41 | 1.17 | 1.13 | 1.58 | 1.06 | 1.25
17 | C[N+](C)(C)CCCCCCCCCC[N+](C)(C)C [Decamethonium Bromide] | 0.57 | 0.939 | 0.691 | 0.466 | 0.483 | 1.05
18 | O=c1[nH]c2ccccc2n1C1CCN(CCCC(c2ccc(F)cc2)c2ccc(F)cc2)CC1 [Pimozide] | 1.83 | 3.09 | 1.3 | 1.12 | 0.874 | 0.955
19 | CC(=O)[C@H]1CC[C@H]2[C@@H]3CC[C@H]4C[C@H](O)CC[C@]4(C)[C@H]3CC[C@]12C [Allopregnanolone] | 0.735 | 0.818 | 1.1 | 1.22 | 0.709 | 1.64
20 | COC1=C[C@@H]2[C@@H]3Cc4ccc(OC)c(O)c4[C@]2(CCN3C)CC1=O [Sinomenine hydrochloride] | 0.472 | 0.883 | 1.1 | 1.15 | 0.751 | 0.824
21 | O=C(CBr)N1CC([N+](=O)[O-])([N+](=O)[O-])C1 | 0.949 | 1.3 | 0.88 | 0.833 | 0.776 | 0.926
22 | CN1[C@@H]2CC[C@H]1C[C@@H](OC(=O)[C@H](CO)c1ccccc1)C2 [Hyoscyamine] | 0.984 | 0.92 | 0.681 | 0.505 | 0.646 | 1.31
23 | N[C@@H]1C[C@H]1c1ccccc1 [Tranylcypromine (2-PCPA) HCl] | 1.2 | 1.52 | 1.36 | 2.02 | 1.47 | 1.76

Row | SMILES | Euclidean distance (786-O) | Euclidean distance (A549) | Euclidean distance (DU145) | Euclidean distance (FB) | Euclidean distance (HEPG2) | Euclidean distance (OVCAR4)
24 | Cc1cc2c(C(C)C)c(O)c(O)c(C=O)c2c(O)c1-c1c(C)cc2c(C(C)C)c(O)c(O)c(C=O)c2c1O [Gossypol] | 2.34 | 2.66 | 0.576 | 1.05 | 0.654 | 1.74
25 | COCC1(CO)C(=O)C2CCN1CC2 (stereo unspecified) | 3.17 | 3.25 | 4.09 | 3.41 | 2.42 | 2.18
26 | CC(C)[N+](C)(CCC(C(N)=O)(c1ccccc1)c1ccccc1)C(C)C [Isopropamide Iodide] | 1.26 | 0.953 | 1.08 | 1.25 | 0.717 | 1.23
27 | CC[C@@H](CO)NC(=O)[C@@H]1C=C2c3cccc4c3c(cn4C)C[C@H]2N(C)C1 [Methysergide Maleate] | 0.845 | 0.577 | 0.772 | 0.909 | 0.822 | 1.34
28 | O=C1CCC[C@@H]2[C@H]3CCCN4CCC[C@@H](CN12)[C@@H]34 [(+)-Matrine] | 1 | 0.876 | 0.902 | 1.03 | 0.874 | 0.759
29 | CCC(COC(=O)c1cc(OC)c(OC)c(OC)c1)(c1ccccc1)N(C)C (stereo unspecified) [Trimebutine] | 0.93 | 0.4 | 0.604 | 0.704 | 1.26 | 0.747
30 | O=[N+]([O-])C(Br)(CO)CO [Bronopol] | 1.36 | 1.03 | 1.02 | 0.825 | 0.735 | 1.59
31 | C[C@@H]1CC[C@@]2(OC1)O[C@H]1C[C@H]3[C@@H]4CC=C5C[C@@H](O[C@@H]6O[C@H](CO)[C@@H](O[C@@H]7O[C@@H](C)[C@H](O)[C@@H](O)[C@H]7O)[C@H](O)[C@H]6O[C@@H]6O[C@@H](C)[C@H](O)[C@@H](O)[C@H]6O)CC[C@]5(C)[C@H]4CC[C@]3(C)[C@H]1[C@@H]2C [Dioscin] | 1.76 | 2.54 | 0.921 | 1.29 | 1.15 | 4.63
32 | CC(C)N(CCNC(=O)CN1CCCC1=O)C(C)C [Pramiracetam] | 1.35 | 1.08 | 0.543 | 0.932 | 0.534 | 0.853
33 | CCCCCc1cc(O)cc(O)c1 [Olivetol] | 1.12 | 0.742 | 0.801 | 0.7 | 0.393 | 0.946
34 | CNCC(=O)c1ccc(O)c(O)c1 [Adrenalone HCl] | 1.06 | 0.418 | 1.18 | 1.16 | 0.892 | 0.981
35 | CN1[C@@H]2CC[C@H]1C[C@@H](OC(=O)C(CO)c1ccccc1)C2 (stereo partly specified) [Atropine sulfate] | 0.994 | 0.9 | 0.824 | 0.898 | 0.473 | 1.38
36 | CC1(C)C(C=C(Cl)Cl)C1C(=O)OCc1cccc(Oc2ccccc2)c1 (stereo unspecified) [Permethrin] | 1.12 | 0.946 | 1.16 | 0.816 | 0.999 | 1.43
37 | C#C[C@]1(O)C=C[C@H]2[C@@H]3CCC4=CC(=O)CC[C@@H]4[C@H]3CC[C@@]21CC [Gestodene] | 1.29 | 0.869 | 2.08 | 1.08 | 2.49 | 1.33
38 | CC(NC(C)(C)C)C(=O)c1cccc(Cl)c1 (stereo unspecified) [Amfebutamone HCl] | 1.4 | 1.06 | 0.536 | 1.05 | 0.846 | 1.45
39 | O=c1[nH]c2ccc(Cl)cc2c(N[C@@H]2CN3CCC2CC3)c1-c1nc2ccccc2[nH]1 | 4.06 | 4.17 | 3.75 | 3.55 | 3.51 | 4.86
40 | NC(=O)CN1CC(O)CC1=O (stereo unspecified) [Oxiracetam] | 1.07 | 0.677 | 0.989 | 1.39 | 0.778 | 0.764
41 | COc1ccc(OC)c(C(O)C(C)N)c1 (stereo unspecified) [Methoxamine HCl] | 0.732 | 0.76 | 1.03 | 1.08 | 0.595 | 1.41
42 | CN1[C@@H]2CC(O)C[C@H]1[C@@H]1O[C@@H]12 (stereo partly specified) [Scopine HCl] | 0.344 | 0.885 | 0.479 | 0.66 | 0.893 | 0.714
43 | CC(C)[C@H](N)C(=O)N1CCC[C@H]1B(O)O [Talabostat (Val-boroPro. PT-100)] | 1.38 | 0.905 | 1.12 | 1.08 | 0.878 | 0.712
44 | CCCN1C[C@H](CSC)C[C@@H]2c3cccc4[nH]cc(c34)C[C@H]21 [Pergolide mesylate] | 0.662 | 0.713 | 1.01 | 0.92 | 2.27 | 1.02
45 | COc1cc([C@@H]2c3cc4c(cc3[C@H](O)[C@H]3COC(=O)[C@@H]23)OCO4)cc(OC)c1OC [Picropodophyllin (PPP)] | 3.35 | 2.64 | 4.34 | 2.74 | 3.95 | 3.14
46 | NCC(O)c1ccc(O)cc1 (stereo unspecified) [(+.-)-Octopamine HCl] | 1.71 | 0.639 | 0.896 | 0.934 | 0.45 | 1.03
